The values that follow come from the supplement of paper PMC6555819.

The test system of the first assay is PPARg:RXRa IVT, anti-PPARg (NR concentration 270 nM, RXRa partner concentration 90 nM). Nature of the assay: PBM binding z-score (relative to random genomic background probes); higher = stronger binding; sequences stand for … in GC…GCGATTGACAGCGTAGAATGAAGG
The essentials:
(§1)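 Antibodies against each partner of ligand-free nuclear receptor dimers (one per run) detected binding on custom Agilent 4×180K protein-binding microarrays after 1 h incubation. The double-stranded probes had 34-nt variable regions carrying direct-repeat seeds, single-nucleotide variants, half-site ablations and random human genomic background sequences. Binding z-scores, from regression-normalized fluorescence, use the random background probes as reference.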
Sequence ACAGACAGGTGATGAAGGTAACTCCGGCTATCAT showed a PBM binding z-score of 0.462.

In turn, GCGACTGGGGCAAAGCAGGTGACCATAAGGTTGG had a PBM binding z-score of 3.65.

Consider GCTATTAGTTGAAAGGGCAAACGAATGATTCTCG, for which the PBM binding z-score was 1.18.

AGAATGAGGTTATTAAGATCAGGCAATTGCGGTC came in with a PBM binding z-score of 2.56.

Turning to ATCTCTAGGTAAAAGTTCCGTGAATCCCGAGGAT, the PBM binding z-score worked out at 1.72.

On to GCTTGCAGATCAAGGTTAAGAAAGACTAAGCTAA, for which the PBM binding z-score turned out to be 0.227.

The sequence ACTAGCAGGCCAAGGGTCACTCCAGATTAGTCCG gave a PBM binding z-score of 3.57.

The sequence ATCGGAAGGTCGAAGGTGAGTATACCCACCCGAA came in with a PBM binding z-score of 1.53.

CCGACTGGGGCAAAGGTTACCATCCTCAGTACGA: the PBM binding z-score was found to be 5.59.

As for CCTACTGGGCAAAGGTCATTGATCAGTCAAAGCA, the PBM binding z-score was found to be 4.2.

For the sequence ATCTCTAGGTAAAGATAGTACAGTGAATGCAAAT, the PBM binding z-score was 1.59.

As to CATACAGGGTCAGCTAGGCCAGAGCAGGGACGGC, the PBM binding z-score worked out at 2.45.

ATCTATAGGTAAAAGTTCAGTGAATCCCGAGGAT came in with a PBM binding z-score of 3.05.

In the case of ATCGAAAGGTCGAGGTGAGTCTAGAGAAAGGGAA, the PBM binding z-score came out at 2.56.

Consider TCTCGTAGATCAATAGAGGTTAAGAAAGTGCGCT, for which the PBM binding z-score worked out at 0.219.

With GCGACTGGGGCAAAGCAGGTTTCCATAAGGTTGG, the PBM binding z-score was determined as 3.02.

The sequence ACATGTAGGTTATCGGGTCATTCAGTTTGCGCAT yielded a PBM binding z-score of 6.82.

Sequence CCGAGTAGGTTACGGGGCATTCAGGCAACGGTGA yielded a PBM binding z-score of 4.11.

GTGCCAAGGTGAATAGGTCGTTGATGAGTAGGCG registered a PBM binding z-score of 2.66.

GATACAGGGCCAAGGCCAGAGTACGCGTATTGAT had a PBM binding z-score of -0.178.

In the case of CCTACTGGGCCATCAGGGCATTGATATCAACGTT, the PBM binding z-score was found to be 3.99.

Turning to ATCTCTAGGTAACCAAGTTAAGTGAATGCCGAAC, the PBM binding z-score was determined as 2.78.

With ACTAGCAGGCCATGGGTCACTCAAGATTAGTCCG, the PBM binding z-score came out at 2.7.

CGTCAAAGTTCAAGGTAACGAAACAGAAAGCAGC registered a PBM binding z-score of 2.29.

The sequence TTACCAAGGTGAAGGTTGTTGATCCCTCTGTAGA had a PBM binding z-score of 2.94.

Take TCTAGTTGGTCACGGAGGTCTCACACGACGGGTA: the PBM binding z-score came to 2.67.

As for CGTCCAAGGTCAGCAGGTCAGTGAAAGCGACGTG, the PBM binding z-score is 3.8.

Regarding CCTGCTATGTCAATGGTCAGCTAAAGCAGCTCGC, the PBM binding z-score is 0.02.

CCGACTGGGGCAAAGGTTACCATTCTCAGTACGA: the PBM binding z-score was found to be 5.9.

CGTCCAAGGTCAGCGAGGTCAGTGAATGCCGAGT: the PBM binding z-score was determined as 3.81.

AGTCAAAGTTCACTAGCTAACGTAAGATTCAGCT: the PBM binding z-score is 1.99.

With TCAATTAGTTGAAGGGCAACCGACGAGTCCGTTT, the PBM binding z-score came to 0.225.

In the case of TCTCGGAGGACACGAAAGGTTAGAGCTCGACATC, the PBM binding z-score came out at 0.57.

In the case of TGAATGAGGTTATAAGATCAGGGAGCGTTGCAAA, the PBM binding z-score was 1.56.

TCTGCTAGGTCAACGAAGGTCAGCTAATCTGCTA: the PBM binding z-score is 4.53.

In turn, TCTTGTAGATCAACAGGAGGCTAAGAAAGATCGA gave a PBM binding z-score of 0.746.

The sequence CTCGAAAGGTCGGGTGAGGTGAGTATACGGATAA returned a PBM binding z-score of 1.74.

TAGCATAGGTCATTCAGGGGCCAGTATAGAAAGC registered a PBM binding z-score of 2.08.

The sequence ATGCCAAGGTGATCGTGAGGTCGTTGATACTAAC returned a PBM binding z-score of 1.05.

GAATATAGGTAATACAAGGTGAAAGTCCGATTGT displayed a PBM binding z-score of 6.08.

For another assay, the system named is PPARg DBDmut:RXRa IVT, anti-PPARg (DBD mutation: PPARg1 K132A/R137A, NR concentration 270 nM, RXRa partner concentration 90 nM). The assay is described as above. The essentials: as §1
ACAGACAGGTGATGAAGGTAACTCCGGCTATCAT yielded a PBM binding z-score of 0.468.

As to GCGACTGGGGCAAAGCAGGTGACCATAAGGTTGG, the PBM binding z-score was -0.66.

Turning to GCTATTAGTTGAAAGGGCAAACGAATGATTCTCG, the PBM binding z-score turned out to be 0.0539.

AGAATGAGGTTATTAAGATCAGGCAATTGCGGTC had a PBM binding z-score of 0.272.

Consider ATCTCTAGGTAAAAGTTCCGTGAATCCCGAGGAT, for which the PBM binding z-score was 0.769.

For the sequence GCTTGCAGATCAAGGTTAAGAAAGACTAAGCTAA, the PBM binding z-score was -0.556.

Take ACTAGCAGGCCAAGGGTCACTCCAGATTAGTCCG: the PBM binding z-score was -0.0917.

In turn, ATCGGAAGGTCGAAGGTGAGTATACCCACCCGAA returned a PBM binding z-score of 0.343.

For the sequence CCGACTGGGGCAAAGGTTACCATCCTCAGTACGA, the PBM binding z-score was -0.502.

The sequence CCTACTGGGCAAAGGTCATTGATCAGTCAAAGCA yielded a PBM binding z-score of -0.384.

ATCTCTAGGTAAAGATAGTACAGTGAATGCAAAT came in with a PBM binding z-score of 1.31.

For the sequence CATACAGGGTCAGCTAGGCCAGAGCAGGGACGGC, the PBM binding z-score was 0.782.

On to ATCTATAGGTAAAAGTTCAGTGAATCCCGAGGAT, for which the PBM binding z-score was found to be 1.78.

As for ATCGAAAGGTCGAGGTGAGTCTAGAGAAAGGGAA, the PBM binding z-score turned out to be 0.697.

Take TCTCGTAGATCAATAGAGGTTAAGAAAGTGCGCT: the PBM binding z-score amounted to 0.246.

As to GCGACTGGGGCAAAGCAGGTTTCCATAAGGTTGG, the PBM binding z-score is -0.184.

As to ACATGTAGGTTATCGGGTCATTCAGTTTGCGCAT, the PBM binding z-score is 3.46.

Turning to CCGAGTAGGTTACGGGGCATTCAGGCAACGGTGA, the PBM binding z-score is -0.288.

In turn, GTGCCAAGGTGAATAGGTCGTTGATGAGTAGGCG registered a PBM binding z-score of 0.113.

GATACAGGGCCAAGGCCAGAGTACGCGTATTGAT registered a PBM binding z-score of -0.899.

CCTACTGGGCCATCAGGGCATTGATATCAACGTT returned a PBM binding z-score of 0.633.

Sequence ATCTCTAGGTAACCAAGTTAAGTGAATGCCGAAC registered a PBM binding z-score of 0.758.

As for ACTAGCAGGCCATGGGTCACTCAAGATTAGTCCG, the PBM binding z-score is -0.371.

CGTCAAAGTTCAAGGTAACGAAACAGAAAGCAGC: the PBM binding z-score was 0.604.

TTACCAAGGTGAAGGTTGTTGATCCCTCTGTAGA gave a PBM binding z-score of 0.413.

In the case of TCTAGTTGGTCACGGAGGTCTCACACGACGGGTA, the PBM binding z-score was found to be 0.65.

Sequence CGTCCAAGGTCAGCAGGTCAGTGAAAGCGACGTG yielded a PBM binding z-score of 0.0823.

CCTGCTATGTCAATGGTCAGCTAAAGCAGCTCGC came in with a PBM binding z-score of -1.09.

CCGACTGGGGCAAAGGTTACCATTCTCAGTACGA yielded a PBM binding z-score of 0.712.

Take CGTCCAAGGTCAGCGAGGTCAGTGAATGCCGAGT: the PBM binding z-score was -0.776.

With AGTCAAAGTTCACTAGCTAACGTAAGATTCAGCT, the PBM binding z-score worked out at 0.927.

TCAATTAGTTGAAGGGCAACCGACGAGTCCGTTT: the PBM binding z-score was -0.0622.

Sequence TCTCGGAGGACACGAAAGGTTAGAGCTCGACATC came in with a PBM binding z-score of -0.609.

On to TGAATGAGGTTATAAGATCAGGGAGCGTTGCAAA, for which the PBM binding z-score was 0.774.

As to TCTGCTAGGTCAACGAAGGTCAGCTAATCTGCTA, the PBM binding z-score was 0.834.

Take TCTTGTAGATCAACAGGAGGCTAAGAAAGATCGA: the PBM binding z-score stood at 0.507.

As to CTCGAAAGGTCGGGTGAGGTGAGTATACGGATAA, the PBM binding z-score is 0.713.

TAGCATAGGTCATTCAGGGGCCAGTATAGAAAGC yielded a PBM binding z-score of 0.638.

The sequence ATGCCAAGGTGATCGTGAGGTCGTTGATACTAAC yielded a PBM binding z-score of 0.0542.

As to GAATATAGGTAATACAAGGTGAAAGTCCGATTGT, the PBM binding z-score is 2.27.
